The whole screen tested about 5,500 compounds, of which about 2,000 (36%) were called active. About 18% were inconclusive and are not listed. Rule as the data show it: active = normalized growth mostly below about 0.91 (no sharp cut-off); inconclusive = no clear call, values can overlap the other calls; inactive = mostly above about 0.92. The list shows a part of the results.
Test: chemical genetic growth profiling, strain panel (AID 1159580);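 also: tested at 20 µM; growth read once vehicle control cultures reached saturation at 30 °C; 1 = growth at the plate median or of vehicle wells; lower values mean less growth of the strain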
Conditions: growth OD

Measured: normalized growth

C[C@@H](CO)NC(=O)C1C=C2c3cccc4[nH]cc(c34)C[C@H]2N(C)C1 (some centres not stated)
inactive: S. cerevisiae deletion strains, locus YJR075W, strain HOC1, hits give low values 1.03 | S. cerevisiae deletion strains, locus YKL009W, strain mrt4, hits give low values 0.976 | S. cerevisiae deletion strains, locus YKL068W, hits give low values 0.993 | S. cerevisiae deletion strains, locus YKL085W, strain MDH1 (second series), hits give low values 0.982 | S. cerevisiae deletion strains, locus YKL085W, strain MDH1, hits give low values 0.982 | S. cerevisiae deletion strains, locus YKL160W, strain elf1, hits give low values 1.04 | S. cerevisiae deletion strains, locus YKL190W, strain CNB1, hits give low values 1.01 | S. cerevisiae deletion strains, locus YKR001C, strain vps1, hits give low values 0.997 | S. cerevisiae deletion strains, locus YKR026C, strain gcn3, hits give low values 1.01 | S. cerevisiae deletion strains, locus YKR091W, strain srl3, hits give low values 1.01 | S. cerevisiae deletion strains, locus YLL001W, strain dnm1, hits give low values 1.04 | S. cerevisiae deletion strains, locus YLL026W, hits give low values 1.03 | S. cerevisiae deletion strains, locus YLL041C, strain sdh2, hits give low values 1.01 | S. cerevisiae deletion strains, locus YLR027C, strain aat2, hits give low values 1.03 | S. cerevisiae deletion strains, locus YLR039C, strain RIC1, hits give low values 1.02 | S. cerevisiae deletion strains, locus YLR058C, strain SHM2, hits give low values 1 | S. cerevisiae deletion strains, locus YLR102C, strain apc9, hits give low values 0.993 | S. cerevisiae deletion strains, locus YLR113W, strain HOG1, hits give low values 1.07 | S. cerevisiae deletion strains, locus YLR221C, strain rsa3, hits give low values 0.97 | S. cerevisiae deletion strains, locus YLR258W, strain gsy2, hits give low values 1.01 | S. cerevisiae deletion strains, locus YLR262C, strain YPT6 (second series), hits give low values 1.04 | S. cerevisiae deletion strains, locus YLR262C, strain YPT6, hits give low values 1.05 | S. cerevisiae deletion strains, locus YLR268W, strain sec22, hits give low values 1.02 | S. cerevisiae deletion strains, locus YLR320W, strain mms22, hits give low values 1 | S. cerevisiae deletion strains, locus YLR330W, strain CHS5, hits give low values 0.994 | S. cerevisiae deletion strains, locus YLR342W, strain FKS1 (second series), hits give low values 0.973 | S. cerevisiae deletion strains, locus YLR342W, strain FKS1, hits give low values 1.03 | S. cerevisiae deletion strains, locus YLR357W, strain rsc2, hits give low values 1 | S. cerevisiae deletion strains, locus YLR370C, strain arc18, hits give low values 1.02 | S. cerevisiae deletion strains, locus YLR371W, strain rom2, hits give low values 0.993 | S. cerevisiae deletion strains, locus YLR384C, strain iki3, hits give low values 0.998 | S. cerevisiae deletion strains, locus YLR418C, strain cdc73, hits give low values 1.02 | S. cerevisiae deletion strains, locus YML016C, strain PPZ1, hits give low values 0.991 | S. cerevisiae deletion strains, locus YML032C, strain rad52, hits give low values 0.981 | S. cerevisiae deletion strains, locus YML120C, strain ndi1, hits give low values 1.04 | S. cerevisiae deletion strains, locus YML124C, strain tub3, hits give low values 0.992 | S. cerevisiae deletion strains, locus YMR058W, strain fet3, hits give low values 1.03 | S. cerevisiae deletion strains, locus YMR078C, strain ctf18, hits give low values 0.985 | S. cerevisiae deletion strains, locus YMR125W, strain sto1, hits give low values 1.01 | S. cerevisiae deletion strains, locus YMR129W, hits give low values 1.01 | S. cerevisiae deletion strains, locus YMR205C, strain PFK2, hits give low values 1.04 | S. cerevisiae deletion strains, locus YMR223W, strain ubp8, hits give low values 0.988 | S. cerevisiae deletion strains, locus YMR231W, strain pep5, hits give low values 1 | S. cerevisiae deletion strains, locus YMR263W, strain SAP30, hits give low values 1.04 | S. cerevisiae deletion strains, locus YMR307W, strain GAS1, hits give low values 0.96 | S. cerevisiae deletion strains, locus YNL067W, strain RPL9B, hits give low values 1.05 | S. cerevisiae deletion strains, locus YNL071W, strain lat1, hits give low values 1 | S. cerevisiae deletion strains, locus YNL128W, strain TEP1, hits give low values 1.03 | S. cerevisiae deletion strains, locus YNL153C, strain GIM3, hits give low values 1.01 | S. cerevisiae deletion strains, locus YNL183C, strain NPR1, hits give low values 0.994 | S. cerevisiae deletion strains, locus YNL209W, strain ssb2, hits give low values 1 | S. cerevisiae deletion strains, locus YNL233W, strain BNI4, hits give low values 1.01 | S. cerevisiae deletion strains, locus YNL248C, strain rpa49, hits give low values 0.991 | S. cerevisiae deletion strains, locus YNL250W, strain rad50, hits give low values 1.01 | S. cerevisiae deletion strains, locus YNL271C, strain bni1, hits give low values 1 | S. cerevisiae deletion strains, locus YNL298W, strain CLA4, hits give low values 0.992 | S. cerevisiae deletion strains, locus YNL307C, strain MCK1, hits give low values 0.985 | S. cerevisiae deletion strains, locus YNL322C, strain KRE1 (second series), hits give low values 1.02 | S. cerevisiae deletion strains, locus YNL322C, strain KRE1, hits give low values 1.01 | S. cerevisiae deletion strains, locus YNR049C, strain mso1, hits give low values 1.01 | S. cerevisiae deletion strains, locus YNR052C, strain pop2, hits give low values 0.984 | S. cerevisiae deletion strains, locus YOL006C, strain TOP1, hits give low values 1.09 | S. cerevisiae deletion strains, locus YOL012C, strain htz1 0.782 | S. cerevisiae deletion strains, locus YOL147C, strain pex11, hits give low values 0.996 | S. cerevisiae deletion strains, locus YOR001W, strain rrp6, hits give low values 1.02 | S. cerevisiae deletion strains, locus YOR061W, strain CKA2, hits give low values 1 | S. cerevisiae deletion strains, locus YOR069W, strain VPS5, hits give low values 0.992 | S. cerevisiae deletion strains, locus YOR070C, strain gyp1, hits give low values 1 | S. cerevisiae deletion strains, locus YOR080W, strain dia2, hits give low values 1.02 | S. cerevisiae deletion strains, locus YOR083W, strain WHI5, hits give low values 1.02 | S. cerevisiae deletion strains, locus YOR106W, strain vam3, hits give low values 1.05 | S. cerevisiae deletion strains, locus YOR136W, strain idh2, hits give low values 0.988 | S. cerevisiae deletion strains, locus YOR144C, strain elg1, hits give low values 0.989 | S. cerevisiae deletion strains, locus YOR184W, strain ser1, hits give low values 1 | S. cerevisiae deletion strains, locus YOR231W, strain MKK1, hits give low values 1.04 | S. cerevisiae deletion strains, locus YOR265W, strain rbl2, hits give low values 1.01 | S. cerevisiae deletion strains, locus YOR270C, strain vph1, hits give low values 1 | S. cerevisiae deletion strains, locus YOR290C, strain snf2, hits give low values 0.969 | S. cerevisiae deletion strains, locus YOR316C, strain cot1, hits give low values 0.988 | S. cerevisiae deletion strains, locus YPL051W, strain arl3, hits give low values 1.01 | S. cerevisiae deletion strains, locus YPL055C, strain LGE1, hits give low values 1.07 | S. cerevisiae deletion strains, locus YPL078C, strain atp4, hits give low values 1.06 | S. cerevisiae deletion strains, locus YPL106C, strain sse1, hits give low values 1.04 | S. cerevisiae deletion strains, locus YPL240C, strain hsp82, hits give low values 1.01 | S. cerevisiae deletion strains, locus YPL241C, strain CIN2, hits give low values 1 | S. cerevisiae deletion strains, locus YPL256C, strain CLN2, hits give low values 1.04 | S. cerevisiae deletion strains, locus YPR119W, strain clb2, hits give low values 1 | S. cerevisiae deletion strains, locus YPR141C, strain kar3, hits give low values 0.993 | S. cerevisiae deletion strains, locus YPR163C, strain tif3, hits give low values 0.994 | S. cerevisiae deletion strains, locus YPR167C, strain met16, hits give low values 0.995 | S. cerevisiae deletion strains, strain wtn01, hits give low values 0.999 | S. cerevisiae strains, strain wild type, hits give low values 1.03

Reference: PubChem BioAssay AID1159580 (chemical genetic matrix, 2015)
